Data: PubChem BioAssay (NCI)
About 83,000 compounds went through this panel and 20% of them were active in at least one assay; those are over-represented in the sample as a whole.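 Treatment: one concentration, 48 hours, 96-well format. Scoring: percent growth, with anything below 10 considered active.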 Activity calls are given as the source filed them.

Tests used:
Assay in all cases: NCI-60 one-dose screen, 48 h (100 = growth as untreated, 0 = no growth, -100 = all killed)
Conditions in all cases: 10 µM unless noted
[1] = system: DU-145 prostate
[2] = system: K-562 leukemia
[3] = system: MALME-3M melanoma
[4] = system: MDA-MB-231 breast
[5] = system: RXF 393 renal
[6] = system: SF-268 CNS
[7] = system: SF-295 CNS
[8] = system: SF-539 CNS
[9] = system: UACC-257 melanoma
[10] = system: M14 melanoma
[11] = system: HCT-15 colon
[12] = system: HT29 colon
[13] = system: SNB-75 CNS
[14] = system: SNB-19 CNS
[15] = system: U251 CNS
[16] = system: PC-3 prostate
[17] = system: SK-MEL-5 melanoma
[18] = system: UACC-62 melanoma
[19] = system: LOX IMVI melanoma
[20] = system: SK-MEL-28 melanoma

Measured: growth

Ic1ccc(SSc2ccc(I)cc2)cc1
inactive: [1] 103% | [2] 95.5% | [3] 114% | [4] 87.8% | [5] 99.7% | [6] 59.2% | [7] 77.5% | [8] 86.1% | [9] 88.1% | [10] 104% | [11] 99.5% | [12] 95.3% | [13] 88.4% | [14] 94.6% | [15] 67.8% | [16] 58.5% | [17] 90.8% | [18] 97.8% | [20] 108%
active: [19] 0.697%

CCC(C)(C)c1ccc(OCCCCCCN2CCNCC2)cc1
active: [2] -29% | [11] -36.1% | [12] 8.87% | [19] -47.1%
inactive: [1] 49.3% | [3] 72% | [4] 78.5% | [5] 35.9% | [6] 78.5% | [7] 84.4% | [8] 61.4% | [9] 75.9% | [10] 65.5% | [13] 60.5% | [14] 68.6% | [15] 18.8% | [16] 64.3% | [17] 34.2% | [18] 85.6% | [20] 74.2%

COc1ccc(-c2nc(SCC(C)C)nc(Nc3ccc(C(=O)O)cc3)c2C#N)cc1
inactive: [1] 88.7% | [2] 89% | [4] 109% | [5] 83.1% | [6] 91% | [7] 75.9% | [8] 97.1% | [9] 96.9% | [10] 93% | [11] 33% | [12] 94.7% | [13] 88.6% | [14] 98.1% | [15] 94.8% | [16] 82.3% | [17] 63.3% | [18] 99.3% | [19] 88% | [20] 25.5%
active: [3] -57.7%

Cc1ccc2c(c1)C(=O)CCS2
inactive: [1] 107% | [2] 114% | [3] 85% | [4] 94.2% | [5] 115% | [6] 112% | [7] 108% | [8] 87.3% | [9] 102% | [10] 96.1% | [11] 90.8% | [12] 103% | [13] 80.8% | [14] 111% | [15] 92.9% | [16] 101% | [17] 104% | [18] 97.4% | [19] 95% | [20] 102%

COC(=O)c1ccc2[nH]c(O)c(C(=Nc3ccc(N(C)C(=O)CN4CCN(C)CC4)cc3)c3ccc(C)cc3)c2c1
active: [1] -14.2% | [2] -32.9% | [3] -94.6% | [4] -22.9% | [5] -98.2% | [6] 5.16% | [7] 1.13% | [8] -96.1% | [9] -59.4% | [10] -83.7% | [11] -38.5% | [12] -23.3% | [13] -26.8% | [14] -10.6% | [15] -77.2% | [16] -16% | [17] -73.1% | [18] -19% | [19] 4.3% | [20] -8.16%

CC(=O)NCCN
inactive: [1] 116% | [2] 101% | [3] 100% | [4] 101% | [5] 90.1% | [6] 108% | [7] 101% | [8] 94.9% | [9] 86.9% | [10] 108% | [11] 94% | [12] 101% | [13] 89.7% | [14] 98.8% | [15] 97.3% | [16] 92.3% | [17] 108% | [18] 102% | [19] 93.3% | [20] 108%

CC(=O)Nc1nc(C)c(C(=O)NNC(=O)Nc2ccccc2)s1
inactive: [1] 101% | [2] 114% | [3] 126% | [4] 89.6% | [5] 121% | [6] 99.8% | [7] 116% | [8] 99.4% | [9] 116% | [10] 107% | [11] 96.7% | [12] 99% | [13] 98.4% | [14] 93.9% | [15] 102% | [16] 85.2% | [17] 97% | [18] 78.1% | [19] 97.9% | [20] 105%

COc1ccc(/C(=C(\c2ccccc2)[N+](=O)[O-])c2ccc(OCCN3CCCC3)cc2)cc1
inactive: [1] 89.3% | [2] 13.7% | [4] 55% | [5] 25% | [6] 84.4% | [7] 31.9% | [8] 28.6% | [13] 76% | [14] 87.8% | [15] 74.1% | [16] 69.4% | [18] 38.4%
active: [3] -7.32% | [9] -26.1% | [10] -73.4% | [11] 6.54% | [12] 9.77% | [17] -78.2% | [19] -20.1% | [20] -10.3%
